Assay results published in the supplement of paper PMC7411054.

What was measured:
Settings in all cases: treatment time: 24 h
A549-ACTB-RAB5A [1] = experiment: lowest phenotypically active concentration; higher = less potent
In short: (§1)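 Fifteen reporter lines derived from A549, HepG2 and WPMY1 cells by gene editing, carrying BFP for segmentation plus GFP and RFP/FusionRed markers, were exposed to 0.3, 1, 3 or 9 µM for 24 h in four wells each and imaged live. Live-cell features from each well were normalised to solvent control wells. A well set counted as deviating when ≥3 of 4 wells lay beyond the 95th percentile of control Euclidean distances, and as reproducible when the median replicate Pearson correlation exceeded the 95th percentile of non-replicates. Phenotypic activity was assigned only when both criteria were met.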

A549-CANX-COX4 [2] = experiment: as above
In short: as §1

A549-GM130-SQSTM1 [3] = experiment: as above
In short: as §1

A549-TP53BP1-CLTA [4] = experiment: as above
In short: as §1

A549-TUBA1B-RELA [5] = experiment: as above
In short: as §1

HepG2-TP53BP1-CLTA [6] = experiment: as above
In short: as §1

A549-ACTB-RAB5A [7] = experiment: phenotypically active (imaging signature differs from DMSO and reproducible) at any of 0.3-9 uM (binary (1 = active, 0 = inactive)); higher = active
In short: as §1

A549-CANX-COX4 [8] = experiment: as above
In short: as §1

A549-GM130-SQSTM1 [9] = experiment: as above
In short: as §1

A549-TP53BP1-CLTA [10] = experiment: as above
In short: as §1

A549-TUBA1B-RELA [11] = experiment: as above
In short: as §1

HepG2-ACTB-RAB5A = experiment: as above
In short: as §1

HepG2-CANX-COX4 = experiment: as above
In short: as §1

HepG2-GM130-SQSTM1 = experiment: as above
In short: as §1

HepG2-TP53BP1-CLTA [12] = experiment: as above
In short: as §1

HepG2-TUBA1B-RELA = experiment: as above
In short: as §1

WPMY1-CANX-COX4 = experiment: as above
In short: as §1

WPMY1-GM130-SQSTM1 = experiment: as above
In short: as §1

WPMY1-TP53BP1-CLTA = experiment: as above
In short: as §1

WPMY1-TUBA1B-RELA = experiment: as above
In short: as §1

SMILES | lowest phenotypically active concentration (A549-ACTB-RAB5A [1]) | lowest phenotypically active concentration (A549-CANX-COX4 [2]) | lowest phenotypically active concentration (A549-GM130-SQSTM1 [3]) | lowest phenotypically active concentration (A549-TP53BP1-CLTA [4]) | lowest phenotypically active concentration (A549-TUBA1B-RELA [5]) | lowest phenotypically active concentration (HepG2-TP53BP1-CLTA [6]) | phenotypically active (A549-ACTB-RAB5A [7]) | phenotypically active (A549-CANX-COX4 [8]) | phenotypically active (A549-GM130-SQSTM1 [9]) | phenotypically active (A549-TP53BP1-CLTA [10]) | phenotypically active (A549-TUBA1B-RELA [11]) | phenotypically active (HepG2-ACTB-RAB5A) | phenotypically active (HepG2-CANX-COX4) | phenotypically active (HepG2-GM130-SQSTM1) | phenotypically active (HepG2-TP53BP1-CLTA [12]) | phenotypically active (HepG2-TUBA1B-RELA) | phenotypically active (WPMY1-CANX-COX4) | phenotypically active (WPMY1-GM130-SQSTM1) | phenotypically active (WPMY1-TP53BP1-CLTA) | phenotypically active (WPMY1-TUBA1B-RELA)
CCNC(=O)c1noc(-c2cc(C(C)C)c(O)cc2O)c1-c1ccc(CN2CCOCC2)cc1 | ≤ 0.3 µM | ≤ 0.3 µM | ≤ 0.3 µM | ≤ 0.3 µM | ≤ 0.3 µM | ≤ 0.3 µM | 1 (active) | 1 (active) | 1 (active) | 1 (active) | 1 (active) | 1 (active) | 1 (active) | 1 (active) | 1 (active) | 1 (active) | 1 (active) | 1 (active) | 1 (active) | 1 (active)
COc1c(C)cnc(Cn2cnc3c(Cl)nc(N)nc32)c1C | ≤ 0.3 µM | ≤ 0.3 µM | ≤ 0.3 µM | ≤ 0.3 µM | ≤ 0.3 µM | ≤ 0.3 µM | 1 (active) | 1 (active) | 1 (active) | 1 (active) | 1 (active) | 1 (active) | 1 (active) | 1 (active) | 1 (active) | 1 (active) | 1 (active) | 1 (active) | 1 (active) | 1 (active)
C=CC(=O)Nc1cccc(Nc2nc(Nc3ccc(Oc4ccnc(C(=O)NC)c4)cc3)ncc2F)c1 | 9 µM | 9 µM | 9 µM | 9 µM | 9 µM | 9 µM | 1 (active) | 1 (active) | 1 (active) | 1 (active) | 1 (active) | 1 (active) | 0 (inactive) | 1 (active) | 1 (active) | 1 (active) | 1 (active) | 1 (active) | 0 (inactive) | 0 (inactive)
CCN(CC)CCNc1ccc(CO)c2sc3ccccc3c(=O)c12 [hycanthone] | 9 µM | 9 µM | 9 µM | 9 µM | 9 µM | 9 µM | 1 (active) | 1 (active) | 1 (active) | 1 (active) | 1 (active) | 1 (active) | 0 (inactive) | 1 (active) | 1 (active) | 1 (active) | 1 (active) | 1 (active) | 1 (active) | 1 (active)
CC(C)CNc1nc(-c2cccc3ncccc23)cn2c(-c3ccc(C(=O)NC4CC4)cc3)cnc12 | ≤ 0.3 µM | 1 µM | ≤ 0.3 µM | 1 µM | ≤ 0.3 µM | 1 µM | 1 (active) | 1 (active) | 1 (active) | 1 (active) | 1 (active) | 1 (active) | 1 (active) | 1 (active) | 1 (active) | 1 (active) | 0 (inactive) | 1 (active) | 1 (active) | 0 (inactive)
Cc1ccc(Nc2nccc(N(C)c3ccc4c(C)n(C)nc4c3)n2)cc1S(N)(=O)=O [pazopanib] | 1 µM | 3 µM | 3 µM | 1 µM | 3 µM | 9 µM | 1 (active) | 1 (active) | 1 (active) | 1 (active) | 1 (active) | 0 (inactive) | 1 (active) | 1 (active) | 1 (active) | 0 (inactive) | 1 (active) | 0 (inactive) | 0 (inactive) | 1 (active)
CC[C@H](CO)Nc1nc(NCc2ccccc2)c2ncn(C(C)C)c2n1 [Roscovitine] | ≤ 0.3 µM | 9 µM | ≤ 0.3 µM | 9 µM | ≤ 0.3 µM | 3 µM | 1 (active) | 1 (active) | 1 (active) | 1 (active) | 1 (active) | 1 (active) | 1 (active) | 1 (active) | 1 (active) | 1 (active) | 1 (active) | 0 (inactive) | 1 (active) | 1 (active)
O=C(Nc1cccnc1)N1CCC(Cc2cccc(Oc3ccc(C(F)(F)F)cn3)c2)CC1 | 9 µM | 9 µM | 3 µM | 9 µM | 9 µM | 9 µM | 1 (active) | 1 (active) | 1 (active) | 1 (active) | 1 (active) | 1 (active) | 0 (inactive) | 0 (inactive) | 1 (active) | 1 (active) | 0 (inactive) | 1 (active) | 0 (inactive) | 0 (inactive)
CNc1nc(-c2ccc3c(N)n[nH]c3c2)cc(N2C[C@@H](C(=O)NC3CCCCC3)CC[C@H]2C)n1 | 1 µM | 3 µM | 1 µM | 3 µM | 3 µM | 3 µM | 1 (active) | 1 (active) | 1 (active) | 1 (active) | 1 (active) | 0 (inactive) | 1 (active) | 1 (active) | 1 (active) | 1 (active) | 1 (active) | 1 (active) | 1 (active) | 1 (active)
CN(C)C(=O)C(CCN1CCC(O)(c2ccc(Cl)cc2)CC1)(c1ccccc1)c1ccccc1 [loperamide] | 3 µM | 9 µM | 9 µM | 9 µM | 3 µM | 9 µM | 1 (active) | 1 (active) | 1 (active) | 1 (active) | 1 (active) | 1 (active) | 0 (inactive) | 1 (active) | 1 (active) | 1 (active) | 1 (active) | 1 (active) | 1 (active) | 1 (active)
CN1CCCC(n2nc(Cc3ccc(Cl)cc3)c3ccccc3c2=O)CC1 (stereo not given) [azelastine] | 3 µM | 9 µM | 9 µM | 9 µM | 3 µM | 9 µM | 1 (active) | 1 (active) | 1 (active) | 1 (active) | 1 (active) | 1 (active) | 0 (inactive) | 1 (active) | 1 (active) | 1 (active) | 1 (active) | 1 (active) | 1 (active) | 1 (active)
C[C@@H](N)[C@H]1CC[C@H](C(=O)Nc2ccncc2)CC1 | 3 µM | 9 µM | 9 µM | 3 µM | 9 µM | 1 µM | 1 (active) | 1 (active) | 1 (active) | 1 (active) | 1 (active) | 1 (active) | 1 (active) | 1 (active) | 1 (active) | 1 (active) | 1 (active) | 1 (active) | 1 (active) | 1 (active)
Cc1ccc(C(=O)N(CCCN)[C@@H](c2oc3cc(Cl)ccc3c(=O)c2Cc2ccccc2)C(C)C)cc1 | ≤ 0.3 µM | ≤ 0.3 µM | ≤ 0.3 µM | ≤ 0.3 µM | ≤ 0.3 µM | ≤ 0.3 µM | 1 (active) | 1 (active) | 1 (active) | 1 (active) | 1 (active) | 1 (active) | 1 (active) | 1 (active) | 1 (active) | 1 (active) | 1 (active) | 1 (active) | 1 (active) | 1 (active)
O=C1c2ccccc2-c2nc3nonc3nc21 | 3 µM | 1 µM | 3 µM | 3 µM | 3 µM | 3 µM | 1 (active) | 1 (active) | 1 (active) | 1 (active) | 1 (active) | 1 (active) | 1 (active) | 1 (active) | 1 (active) | 1 (active) | 1 (active) | 0 (inactive) | 0 (inactive) | 1 (active)
CCCCCCCCCCNCCSSCc1ccc(Cl)cc1 | 9 µM | 9 µM | 3 µM | 9 µM | 3 µM | 9 µM | 1 (active) | 1 (active) | 1 (active) | 1 (active) | 1 (active) | 1 (active) | 1 (active) | 1 (active) | 1 (active) | 1 (active) | 1 (active) | 1 (active) | 1 (active) | 0 (inactive)
CC[C@]12CCCN3CCc4c(n(c5ccccc45)C(=O)C1)[C@@H]32 [Eburnamonine (-)] | 9 µM | 9 µM | 9 µM | 9 µM | 9 µM | 9 µM | 1 (active) | 1 (active) | 1 (active) | 1 (active) | 1 (active) | 1 (active) | 0 (inactive) | 0 (inactive) | 1 (active) | 1 (active) | 1 (active) | 0 (inactive) | 1 (active) | 1 (active)
